Measurements as given in PubChem BioAssay AID1159580 (chemical genetic matrix, 2015).
Among all 5,500 compounds or so, about 2,000 (36%) were called active. Roughly 18% stayed inconclusive and do not appear here. Rule as the data show it: active = normalized growth mostly below about 0.91 (no sharp cut-off); inconclusive = no clear call, values can overlap the other calls; inactive = mostly above about 0.92. The list shows a part of the results.

Assay: chemical genetic growth profiling, strain panel (AID 1159580);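 also: tested at 20 µM; growth read once vehicle control cultures reached saturation at 30 °C; 1 = growth at the plate median or of vehicle wells; lower values mean less growth of the strain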
Settings: S. cerevisiae deletion strains, growth OD

Measured: normalized growth

COc1ccccc1/C=C\C(=O)O
inactive: locus YAL013W, strain DEP1, stronger effect = lower value 1.02 | locus YAL021C, strain ccr4, stronger effect = lower value 1.01 | locus YAL026C, strain drs2, stronger effect = lower value 1.01 | locus YAL030W, strain snc1, stronger effect = lower value 0.988 | locus YBL061C, strain skt5, stronger effect = lower value 1 | locus YBR009C, strain hhf1, stronger effect = lower value 1 | locus YBR021W, strain FUR4, stronger effect = lower value 1.02 | locus YBR023C, strain chs3, stronger effect = lower value 1.01 | locus YBR171W, strain sec66, stronger effect = lower value 0.996 | locus YBR229C, strain ROT2, stronger effect = lower value 1.02 | locus YBR231C, strain swc5, stronger effect = lower value 1.02 | locus YBR279W, strain paf1, stronger effect = lower value 1 | locus YCL011C, strain gbp2, stronger effect = lower value 0.99 | locus YCL016C, strain dcc1, stronger effect = lower value 1.01 | locus YCL029C, strain bik1, stronger effect = lower value 1.02 | locus YCL061C, strain MRC1, stronger effect = lower value 0.993 | locus YCL069W, strain vba3, stronger effect = lower value 0.996 | locus YCR088W, strain abp1, stronger effect = lower value 0.996 | locus YDL005C, strain med2, stronger effect = lower value 1 | locus YDL035C, strain GPR1, stronger effect = lower value 1.08 | locus YDL040C, strain nat1, stronger effect = lower value 0.994 | locus YDL074C, strain BRE1, stronger effect = lower value 1.19 | locus YDL101C, strain DUN1, stronger effect = lower value 1.01 | locus YDL185W, strain tfp1, stronger effect = lower value 0.971 | locus YDL192W, strain arf1, stronger effect = lower value 1.04 | locus YDR001C, strain nth1, stronger effect = lower value 0.991 | locus YDR069C, strain doa4, stronger effect = lower value 1.03 | locus YDR101C, strain arx1, stronger effect = lower value 1.01 | locus YDR137W, strain rgp1, stronger effect = lower value 0.955 | locus YDR159W, strain sac3, stronger effect = lower value 1.03 | locus YDR162C, strain NBP2, stronger effect = lower value 1.05 | locus YDR195W, strain ref2 1.07 | locus YDR297W, strain sur2, stronger effect = lower value 0.994 | locus YDR318W, strain mcm21, stronger effect = lower value 1.04 | locus YDR334W, strain swr1, stronger effect = lower value 1.01 | locus YDR335W, strain msn5, stronger effect = lower value 1 | locus YDR388W, stronger effect = lower value 1 | locus YDR392W, strain spt3, stronger effect = lower value 0.793 | locus YDR502C, strain sam2, stronger effect = lower value 1.03 | locus YEL003W, strain gim4, stronger effect = lower value 0.996 | locus YEL037C, strain rad23, stronger effect = lower value 1 | locus YEL061C, strain CIN8 (second series), stronger effect = lower value 0.992 | locus YER015W, strain faa2, stronger effect = lower value 1.01 | locus YER016W, strain bim1, stronger effect = lower value 1.01 | locus YER110C, stronger effect = lower value 1.03 | locus YER111C, strain swi4, stronger effect = lower value 0.993 | locus YER155C, strain BEM2 (second series), stronger effect = lower value 0.949 | locus YER155C, strain BEM2, stronger effect = lower value 1.01 | locus YER167W, strain BCK2, stronger effect = lower value 1.01 | locus YFR010W, strain ubp6, stronger effect = lower value 1.02 | locus YGL078C, strain dbp3, stronger effect = lower value 1.02 | locus YGL086W, strain mad1, stronger effect = lower value 1.01 | locus YGL167C, strain pmr1, stronger effect = lower value 0.991 | locus YGL173C, strain kem1, stronger effect = lower value 0.998 | locus YGL227W, strain vid30, stronger effect = lower value 1 | locus YGL240W, strain doc1, stronger effect = lower value 0.981 | locus YGL248W, strain PDE1, stronger effect = lower value 1.08 | locus YGL253W, strain hxk2, stronger effect = lower value 1.01 | locus YGR078C, strain PAC10, stronger effect = lower value 1.06 | locus YGR135W, strain pre9, stronger effect = lower value 1.04 | locus YGR252W, strain gcn5, stronger effect = lower value 1.15 | locus YHR013C, strain ard1, stronger effect = lower value 0.927 | locus YHR027C, strain rpn1, stronger effect = lower value 1 | locus YHR030C, strain SLT2, stronger effect = lower value 1.01 | locus YHR079C, strain IRE1 (second series), stronger effect = lower value 1.03 | locus YHR094C, strain hxt1, stronger effect = lower value 0.998 | locus YHR129C, strain ARP1, stronger effect = lower value 1.03 | locus YHR142W, strain chs7, stronger effect = lower value 0.971 | locus YHR200W, strain rpn10, stronger effect = lower value 1.01 | locus YIL066C, strain RNR3, stronger effect = lower value 1.03 | locus YIL073C, strain SPO22, stronger effect = lower value 1.23 | locus YIL125W, strain kgd1, stronger effect = lower value 1.01 | locus YIR030C, strain dcg1, stronger effect = lower value 1.02 | locus YJL092W, strain hpr5, stronger effect = lower value 1 | locus YJL095W, strain BCK1 (second series), stronger effect = lower value 1.02 | locus YJL095W, strain BCK1, stronger effect = lower value 1.07 | locus YJL115W, strain asf1, stronger effect = lower value 1.02 | locus YJL129C, strain trk1, stronger effect = lower value 0.989 | locus YJL134W, strain LCB3, stronger effect = lower value 1.01 | locus YJL154C, strain vps35, stronger effect = lower value 1.01 | locus YJL164C, strain tpk1, stronger effect = lower value 0.992 | locus YJL166W, strain qcr8, stronger effect = lower value 0.98 | locus YJL168C, strain set2, stronger effect = lower value 1.04 | locus YJL187C, strain SWE1 (second series), stronger effect = lower value 1.04 | locus YJL187C, strain SWE1, stronger effect = lower value 0.991 | locus YJR043C, strain POL32, stronger effect = lower value 1.05 | locus YJR075W, strain HOC1, stronger effect = lower value 1.02 | locus YKL009W, strain mrt4, stronger effect = lower value 1.03 | locus YKL068W, stronger effect = lower value 1.01 | locus YKL085W, strain MDH1 (second series), stronger effect = lower value 0.99 | locus YKL085W, strain MDH1, stronger effect = lower value 0.99 | locus YKL160W, strain elf1, stronger effect = lower value 0.986 | locus YKR001C, strain vps1, stronger effect = lower value 1.07 | locus YKR026C, strain gcn3, stronger effect = lower value 1 | locus YKR091W, strain srl3, stronger effect = lower value 0.995 | locus YLL001W, strain dnm1, stronger effect = lower value 0.993 | locus YLL026W, stronger effect = lower value 1 | locus YLL041C, strain sdh2, stronger effect = lower value 0.999 | locus YLR027C, strain aat2, stronger effect = lower value 1.01 | locus YLR039C, strain RIC1, stronger effect = lower value 1.22 | locus YLR058C, strain SHM2, stronger effect = lower value 1.04 | locus YLR102C, strain apc9, stronger effect = lower value 1.01 | locus YLR221C, strain rsa3, stronger effect = lower value 0.988 | locus YLR258W, strain gsy2, stronger effect = lower value 0.987 | locus YLR262C, strain YPT6 (second series), stronger effect = lower value 0.932 | locus YLR268W, strain sec22, stronger effect = lower value 1.05 | locus YLR320W, strain mms22, stronger effect = lower value 0.942 | locus YLR330W, strain CHS5, stronger effect = lower value 1.03 | locus YLR342W, strain FKS1 (second series), stronger effect = lower value 1.05 | locus YLR342W, strain FKS1, stronger effect = lower value 0.996 | locus YLR357W, strain rsc2, stronger effect = lower value 1.02 | locus YLR370C, strain arc18, stronger effect = lower value 1 | locus YLR371W, strain rom2, stronger effect = lower value 1.02 | locus YLR384C, strain iki3, stronger effect = lower value 1.03 | locus YLR418C, strain cdc73, stronger effect = lower value 1.15 | locus YML016C, strain PPZ1, stronger effect = lower value 1.01 | locus YML032C, strain rad52, stronger effect = lower value 1.03 | locus YML120C, strain ndi1, stronger effect = lower value 0.994 | locus YML124C, strain tub3, stronger effect = lower value 1.02 | locus YMR058W, strain fet3, stronger effect = lower value 0.999 | locus YMR078C, strain ctf18, stronger effect = lower value 1.02 | locus YMR125W, strain sto1, stronger effect = lower value 1 | locus YMR129W, stronger effect = lower value 0.993 | locus YMR205C, strain PFK2, stronger effect = lower value 0.928 | locus YMR223W, strain ubp8, stronger effect = lower value 1.03 | locus YMR231W, strain pep5, stronger effect = lower value 1.01 | locus YMR307W, strain GAS1, stronger effect = lower value 1.25 | locus YNL067W, strain RPL9B, stronger effect = lower value 1.01 | locus YNL071W, strain lat1, stronger effect = lower value 0.966 | locus YNL153C, strain GIM3, stronger effect = lower value 1.06 | locus YNL209W, strain ssb2, stronger effect = lower value 1.01 | locus YNL233W, strain BNI4, stronger effect = lower value 1.08 | locus YNL248C, strain rpa49, stronger effect = lower value 1 | locus YNL250W, strain rad50, stronger effect = lower value 1.02 | locus YNL271C, strain bni1, stronger effect = lower value 1.01 | locus YNL298W, strain CLA4, stronger effect = lower value 1.03 | locus YNL307C, strain MCK1, stronger effect = lower value 1.02 | locus YNL322C, strain KRE1 (second series), stronger effect = lower value 0.999 | locus YNR049C, strain mso1, stronger effect = lower value 1 | locus YNR052C, strain pop2, stronger effect = lower value 1.03 | locus YOL006C, strain TOP1, stronger effect = lower value 1.32 | locus YOL012C, strain htz1 1.02 | locus YOL147C, strain pex11, stronger effect = lower value 1.02 | locus YOR001W, strain rrp6, stronger effect = lower value 0.979 | locus YOR061W, strain CKA2, stronger effect = lower value 1.02 | locus YOR069W, strain VPS5, stronger effect = lower value 1.02 | locus YOR070C, strain gyp1, stronger effect = lower value 1 | locus YOR080W, strain dia2, stronger effect = lower value 1.01 | locus YOR083W, strain WHI5, stronger effect = lower value 0.994 | locus YOR106W, strain vam3, stronger effect = lower value 0.995 | locus YOR136W, strain idh2, stronger effect = lower value 1.02 | locus YOR144C, strain elg1, stronger effect = lower value 1.02 | locus YOR184W, strain ser1, stronger effect = lower value 1.05 | locus YOR265W, strain rbl2, stronger effect = lower value 0.994 | locus YOR270C, strain vph1, stronger effect = lower value 0.843 | locus YOR290C, strain snf2, stronger effect = lower value 0.952 | locus YOR316C, strain cot1, stronger effect = lower value 1.01 | locus YPL051W, strain arl3, stronger effect = lower value 0.992 | locus YPL078C, strain atp4, stronger effect = lower value 0.987 | locus YPL106C, strain sse1, stronger effect = lower value 0.987 | locus YPL240C, strain hsp82, stronger effect = lower value 1 | locus YPR119W, strain clb2, stronger effect = lower value 1.02 | locus YPR141C, strain kar3, stronger effect = lower value 0.999 | locus YPR163C, strain tif3, stronger effect = lower value 1.02 | locus YPR167C, strain met16, stronger effect = lower value 1.03 | strain wtn01, stronger effect = lower value 1.03
